# Experimental data: PubChem BioAssay (EPA / NIEHS)
# Calls of active or inactive are those of the source. How the source made its calls: active means hit-call score of the fitted dose curve at least 0.9, where 1 is the maximum; inactive means score below 0.9.
# Read-out: E-selectin (Homo sapiens) (UniProt P16581)
# Assay: BSK_3C_Eselectin: BioMAP Diversity Plus: 3C Assay for Eselectin Biomarker Activity (AID 2283015)
# Conditions: primary human endothelial cells (HUVEC); actives raise or lower the signal
# Method: BSK_3C is a cell-based, multiplexed-readout assay that uses umbilical vein endothelium, a human vascular primary cell, with measurements taken at 24 hours after chemical dosing in a 96-well plate.BSK_3C_Eselectin is an assay component measured in the BSK_3C assay. It measures E-selectin antibody related to regulation of gene expression using ELISA technology.Data from the assay component BSK_3C_Eselectin was analyzed into 1 assay endpoint. This assay endpoint, BSK_3C_Eselectin, was analyzed with bidirectional fitting relative to DMSO as the negative control and baseline of activity. Using a type of binding reporter, gain or loss-of-signal activity can be used to understand changes in the signaling as they relate to the gene SELE. Furthermore, this assay endpoint can be referred to as a primary readout, because this assay has produced multiple assay endpoints where this one serves a signaling function. To generalize the intended target to other relatable targets, this assay endpoint is annotated to the cell adhesion molecules intended target family, where the subfamily is selectins.
# The levels of cell surface (or secreted, indicated by the prefix "s") biomarker endpoints were measured by ELISA. Overt cytotoxicity to cells in confluent adherent cultures (all systems other than the BT system) was assessed by measuring total protein levels using sulforhodamine B (SRB) staining in parallel cultures at the time of biomarker measurements, indicated as SRB endpoints. For proliferation assays for adherent cell types, individual cell types are cultured at sub-confluence and relative cell numbers quantified by SRB staining at time points optimized for each system (48 h: 3C and CASM3C systems; 72 h: BT and HDF3CGF systems; 96 h: SAg system). SRB was performed by staining cells with 0.1% SRB after fixation with 10% TCA and reading wells at 560 nm.Viability and proliferation of PBMC (T cells) was quantified by Alamar Blue reduction for the SAg and BT systems. For PBMC viability (referred to as PBMC Cytotoxicity within the assay endpoint names), cells were plated (75,000/well in a 96-well plate) and then chemical samples added for 1 h before addition of activators, SEB and TSST-1 (20 ng/mL final concentration each). Cells were incubated for 90 h. Then, Alamar Blue (20 uL/well) (Invitrogen, Cat DAL1100) was added for 6 h, and the plates were read with a fluorescence microplate reader at 546/580 nm (excitation/emission). For PBMC proliferation, cells were plated and activated as above but incubated for only 16 h prior to addition of Alamar Blue. Plates were read after 6 h.
# E-selectin (Homo sapiens), sequence (P16581 whole entry, looked up): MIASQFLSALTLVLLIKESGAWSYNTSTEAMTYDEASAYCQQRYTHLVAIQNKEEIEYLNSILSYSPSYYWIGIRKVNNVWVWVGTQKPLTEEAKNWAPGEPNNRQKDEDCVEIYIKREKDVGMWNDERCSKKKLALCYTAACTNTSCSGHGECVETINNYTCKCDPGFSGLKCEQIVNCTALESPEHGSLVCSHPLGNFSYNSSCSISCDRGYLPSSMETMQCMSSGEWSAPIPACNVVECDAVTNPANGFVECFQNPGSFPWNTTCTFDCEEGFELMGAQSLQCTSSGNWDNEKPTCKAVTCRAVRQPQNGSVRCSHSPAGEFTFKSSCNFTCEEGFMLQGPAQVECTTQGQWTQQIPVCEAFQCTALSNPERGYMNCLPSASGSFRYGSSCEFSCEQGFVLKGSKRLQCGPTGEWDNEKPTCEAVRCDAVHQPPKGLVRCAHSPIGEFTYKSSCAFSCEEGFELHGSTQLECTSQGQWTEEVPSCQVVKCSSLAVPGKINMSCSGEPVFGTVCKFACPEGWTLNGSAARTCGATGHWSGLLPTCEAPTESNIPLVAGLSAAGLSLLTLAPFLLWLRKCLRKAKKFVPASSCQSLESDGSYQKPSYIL
Structure (SMILES),outcome,AC50
CCCCc1nc2cccnc2n1Cc1ccc(-c2ccccc2-c2nnn[nH]2)cc1,inactive,–
Cc1ccc(-c2cc(C(F)(F)F)nn2-c2ccc(S(N)(=O)=O)cc2)cc1,–,30 µM (active)
C/C=C/c1ccc(OC)cc1,inactive,–
COC(=O)CCCC(=O)OC,inactive,–
CC(=O)CC(c1ccccc1)c1c(O)c2ccccc2oc1=O (stereo not given),inactive,–
CC(=O)S[C@H](C(=O)N[C@H]1Cc2ccccc2[C@H]2CCC[C@@H](C(=O)O)N2C1=O)C(C)C,inactive,–
CCCCCCCCCCCCCCOS(=O)(=O)O,inactive,–
NC(=Nc1ccccc1)Nc1ccccc1,inactive,–
CC(C)c1cccc(C(C)C)c1,inactive,–
CC(=O)OC1CC(C)OC(C)O1 (stereo not given),inactive,–
O=Cc1ccccc1C=O,inactive,–
OCC(O)CO,inactive,–
CC(C)OC(=O)C(C)(C)Oc1ccc(C(=O)c2ccc(Cl)cc2)cc1,inactive,–
CCCC(=O)O,inactive,–
CC(C)c1cccc(C(C)C)c1NC(=O)NS(=O)(=O)c1cc(C(C)(C)O)co1,inactive,–
C=CCCCCCCCCCCCC,inactive,–
NCCOCCOCCN,inactive,–
Cc1c(C)c2c(c(C)c1O)CCC(C)(COc1ccc(CC3SC(=O)NC3=O)cc1)O2 (stereo not given),–,30.3 µM (active)
CCCCC(CC)COC(=O)CCCCCCCC(=O)OCC(CC)CCCC (stereo not given),inactive,–
O=[Si]=O,inactive,–

Structure (SMILES),outcome,AC50
CCCCCCC(CCCCCCCCCCC(=O)OCC(COC(C)=O)OC(C)=O)OC(C)=O (stereo not given),inactive,–
CN(C)C(=O)NC1(c2ccccc2)CCN(CC[C@@]2(c3ccc(F)c(F)c3)CN(C(=O)c3ccccc3)CCO2)CC1,inactive,–
CC1(C)C(=O)NC(=O)N1CO,inactive,–
CCc1nc(N)nc(N)c1-c1ccc(Cl)cc1,inactive,–
CS(=O)(=O)c1ccc([C@@H](C[C@H]2CCC(=O)C2)C(=O)Nc2cnccn2)cc1Cl,inactive,–
CCC(C)N(C)C(=O)c1cc2ccccc2c(-c2ccccc2Cl)n1 (stereo not given),inactive,–
C#CC(O)C(CC)CCCC (stereo not given),inactive,–
Oc1ccc(O)cc1,–,13.8 µM (active)
CC(C)(C)c1ccccc1,inactive,–
NC=O,inactive,–
CCCCCCC(C=O)=Cc1ccccc1,–,37.7 µM (active)
CC(N)=O,inactive,–
c1ccc2occc2c1,inactive,–
CO[C@@H]1COCC[C@@H]1N[C@@H]1CC[C@@](C(=O)N2CCc3ncc(C(F)(F)F)cc3C2)(C(C)C)C1,inactive,–
O=C(O)c1[nH]n(-c2ccc(S(=O)(=O)O)cc2)c(=O)c1N=Nc1ccc(S(=O)(=O)O)cc1,inactive,–
Nc1nc(Cl)nc2c1ncn2[C@H]1C[C@H](O)[C@@H](CO)O1,inactive,–
NC1CCCCC1,inactive,–
O=C1O[C@H]([C@H](O)CO)C(O)=C1O,inactive,–
Nc1nc(=S)c2[nH]cnc2[nH]1,inactive,–
O=C(Oc1ccccc1)c1cccc(C(=O)Oc2ccccc2)c1,inactive,–
